# Residue numbers refer to the chain shown, from its start.
# Experiments:
# Test in all cases: yeast three-hybrid, YBZ-1, SC-Leu-His + 0.5 mM 3-AT, 4 days
# Conditions in all cases: tags: N-Gal4 AD-HA kept; label: inside an RPR1-promoter hybrid RNA with tandem MS2 sites; ssRNA
# PUM1 PUF domain R3-SNF = PUM1 PUF domain R3-SNF (Homo sapiens, UniProt Q14671 828-1176, C935S;R936N;Q939F)
# How it was run: (§1)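 Pumilio-1 PUF domain libraries, randomized (NNK) at the three base-contacting residues of each repeat, were co-expressed with matching RNA elements from a centromeric plasmid in strain YBZ-1 (LexA–MS2 coat fusion, HIS3 reporter). Transformants were plated on SC-Leu (input) and SC-Leu-His + 0.5 mM 3-AT (selection) for four days, and repeat regions were PCR-amplified and Illumina-sequenced. The interaction score is the log2 change in variant frequency from input to selection, with pseudocount 1 where absent.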
# PUM1 PUF domain R6-VWC = molecular target: T1, PUM1 PUF domain R6-VWC (Homo sapiens, UniProt Q14671 828-1176, N1043V;Y1044W;Q1047C)
# T1 sequence: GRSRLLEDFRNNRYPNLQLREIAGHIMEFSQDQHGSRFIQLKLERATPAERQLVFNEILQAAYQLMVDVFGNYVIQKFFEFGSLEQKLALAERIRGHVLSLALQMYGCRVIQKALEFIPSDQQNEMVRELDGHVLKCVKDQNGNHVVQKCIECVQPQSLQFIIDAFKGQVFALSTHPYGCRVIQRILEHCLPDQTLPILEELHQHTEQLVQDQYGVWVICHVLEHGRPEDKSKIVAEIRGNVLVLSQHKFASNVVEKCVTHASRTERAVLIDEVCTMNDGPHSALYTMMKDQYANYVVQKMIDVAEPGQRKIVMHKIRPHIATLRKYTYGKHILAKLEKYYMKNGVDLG
# How it was run: as §1
# PUM1 PUF domain R5-LHC = PUM1 PUF domain R5-LHC (Homo sapiens, UniProt Q14671 828-1176, C1007L;R1008H;Q1011C)
# How it was run: as §1
# PUM1 PUF domain R6-GFR = molecular target: T2, PUM1 PUF domain R6-GFR (Homo sapiens, UniProt Q14671 828-1176, N1043G;Y1044F;Q1047R)
# T2 sequence: T1 sequence with V216G, W217F, C220R
# How it was run: as §1
# PUM1 PUF domain R8-KHR = PUM1 PUF domain R8-KHR (Homo sapiens, UniProt Q14671 828-1176, N1122K;Y1123H;Q1126R)
# How it was run: as §1
# PUM1 PUF domain R5-LNS = PUM1 PUF domain R5-LNS (Homo sapiens, UniProt Q14671 828-1176, C1007L;R1008N;Q1011S)
# How it was run: as §1
# PUM1 PUF domain R7-TRR = PUM1 PUF domain R7-TRR (Homo sapiens, UniProt Q14671 828-1176, S1079T;N1080R;E1083R)
# How it was run: as §1
# PUM1 PUF domain R1-QLR = PUM1 PUF domain R1-QLR (Homo sapiens, UniProt Q14671 828-1176, S863Q;R864L;Q867R)
# How it was run: as §1
# PUM1 PUF domain R8-RFD = PUM1 PUF domain R8-RFD (Homo sapiens, UniProt Q14671 828-1176, N1122R;Y1123F;Q1126D)
# How it was run: as §1
# PUM1 PUF domain R6-LFA = molecular target: T3, PUM1 PUF domain R6-LFA (Homo sapiens, UniProt Q14671 828-1176, N1043L;Y1044F;Q1047A)
# T3 sequence: T1 sequence with V216L, W217F, C220A
# How it was run: as §1
sequence,measurement,setting,value
GGCUAGAACUAGUGGAUCCCCCGGCGCCCGGCGGCUCGAGCCCGGGUAAGUGUAAAUAGUCUGCAUGCCGCCGGGCGCCAUGCCUGCAGGUCGACUCUAGAAAACAUG,binding signal,PUM1 PUF domain R3-SNF,2.65 log2 enrichment (interaction score)
same,binding signal,PUM1 PUF domain R6-VWC,3.32 log2 enrichment (interaction score)
same,binding signal,PUM1 PUF domain R5-LHC,2.44 log2 enrichment (interaction score)
same,binding signal,PUM1 PUF domain R6-GFR,4.38 log2 enrichment (interaction score)
same,binding signal,PUM1 PUF domain R8-KHR,2.92 log2 enrichment (interaction score)
GGCUAGAACUAGUGGAUCCCCCGGCGCCCGGCGGCUCGAGCCCGGGUAAGUGUUAAUAGUCUGCAUGCCGCCGGGCGCCAUGCCUGCAGGUCGACUCUAGAAAACAUG,binding signal,PUM1 PUF domain R5-LNS,4.81 log2 enrichment (interaction score)
GGCUAGAACUAGUGGAUCCCCCGGCGCCCGGCGGCUCGAGCCCGGGUAAGUGCAAAUAGUCUGCAUGCCGCCGGGCGCCAUGCCUGCAGGUCGACUCUAGAAAACAUG,binding signal,PUM1 PUF domain R6-GFR,6.98 log2 enrichment (interaction score)
GGCUAGAACUAGUGGAUCCCCCGGCGCCCGGCGGCUCGAGCCCGGGUAAGUCUAAAUAGUCUGCAUGCCGCCGGGCGCCAUGCCUGCAGGUCGACUCUAGAAAACAUG,binding signal,PUM1 PUF domain R7-TRR,3.35 log2 enrichment (interaction score)
GGCUAGAACUAGUGGAUCCCCCGGCGCCCGGCGGCUCGAGCCCGGGUAAGUGUAAAUCGUCUGCAUGCCGCCGGGCGCCAUGCCUGCAGGUCGACUCUAGAAAACAUG,binding signal,PUM1 PUF domain R1-QLR,4.6 log2 enrichment (interaction score)
GGCUAGAACUAGUGGAUCCCCCGGCGCCCGGCGGCUCGAGCCCGGGUAAGCGUAAAUAGUCUGCAUGCCGCCGGGCGCCAUGCCUGCAGGUCGACUCUAGAAAACAUG,binding signal,PUM1 PUF domain R8-RFD,4.38 log2 enrichment (interaction score)
same,binding signal,PUM1 PUF domain R8-KHR,6.43 log2 enrichment (interaction score)
GGCUAGAACUAGUGGAUCCCCCGGCGCCCGGCGGCUCGAGCCCGGGUAAGUGAAAAUAGUCUGCAUGCCGCCGGGCGCCAUGCCUGCAGGUCGACUCUAGAAAACAUG,binding signal,PUM1 PUF domain R6-LFA,6.15 log2 enrichment (interaction score)

# — publication PMC8384837, “Expanding the binding specificity for RNA recognition by a PUF domain”
